Source: the supplement of paper PMC8285479
Counter-ions that a name gives are not always drawn. ± gives the standard deviation of the averaged measurements. Over roughly 1,900 compounds, “normalised cell viability (NPI; 0 = phenylarsine oxide control, 1 = DMSO control)” has its median near 1; the lowest 2% begin near 0.039. This is one part of a sample in which the lowest values are shown more often than they occur.

Tested on: NCI-H1944
Test: normalised cell viability (NPI; 0 = phenylarsine oxide control, 1 = DMSO control) (fraction of DMSO control); NCI-H1944 is a non-small cell lung cancer line; higher = more viable cells (less compound toxicity)
Details: 6 days
[1] = glucocorticoid arm: hydrocortisone 2.75 uM co-treatment, compound 1 µM
[2] = glucocorticoid arm: hydrocortisone 2.75 uM co-treatment, compound 5 µM
[3] = glucocorticoid arm: hydrocortisone 2.75 uM pre-treated 2 days and continued, compound 1 µM
[4] = glucocorticoid arm: hydrocortisone 2.75 uM pre-treated 2 days and continued, compound 5 µM
[5] = glucocorticoid arm: vehicle, compound 1 µM
[6] = glucocorticoid arm: vehicle, compound 5 µM
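Also: CTB read-out in 384-well plates, triplicate wells, NPI normalised per plate against 1 µM phenylarsine oxide (0) and 0.1% DMSO (1) controls.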

SMILES | normalised cell viability [1] | normalised cell viability [2] | normalised cell viability [3] | normalised cell viability [4] | normalised cell viability [5] | normalised cell viability [6]
CCn1cnc2c(Nc3cccc(Cl)c3)nc(N[C@@H]3CCCC[C@@H]3N)nc21 | 0.783 ± 0.025 | 0.0569 ± 0.018 | 1.01 ± 0.011 | 0.182 ± 0.0028 | 0.321 ± 0.043 | 0.0192 ± 0.0037
CCS(=O)(=O)Nc1cccc(C(=C2CCCCC2)c2cnc[nH]2)c1 | 1.006 ± 0.0063 | 1.04 ± 0.015 | 1.01 ± 0.011 | 1.04 ± 0.028 | 0.985 ± 0.013 | 0.9933 ± 0.0061
C[C@H]1O[C@@H](C[N+](C)(C)C)CS1 | 1.013 ± 0.0058 | 1.007 ± 0.0058 | 1 | 1 ± 0.024 | 0.9857 ± 0.0046 | 0.9857 ± 0.0038
C[Se]C[C@H](N)C(=O)O [Se-(methyl)selenocysteine hydrochloride] | 1.006 ± 0.0069 | 1.02 ± 0.015 | 1 | 0.859 ± 0.28 | 1.006 ± 0.0069 | 1.01 ± 0.016
C=CCc1ccccc1OCC(O)CNC1(C)CCC(C(C)(C)NC(=O)CBr)CC1 (configuration not stated) [Bromoacetyl alprenolol menthane] | 0.9893 ± 0.0093 | -0.000605 ± 0.0006 | 0.994 ± 0.016 | 0.0027 ± 0.0058 | 0.978 ± 0.004 | -0.000518 ± 0.00015
CN[C@@H]1C[C@@H](c2ccc(Cl)c(Cl)c2)c2ccccc21 [Indatraline hydrochloride] | 1 ± 0.0095 | 0.931 ± 0.02 | 1.02 ± 0.021 | 1.04 ± 0.084 | 1.01 | 1.03 ± 0.05
CN1CC[C@@]2(C)c3cc(O)ccc3N(C)C12 (single isomer, unassigned; (-)) [(-)-Eseroline fumarate] | 0.9967 ± 0.0058 | 0.972 ± 0.013 | 1.03 ± 0.045 | 0.971 ± 0.011 | 0.9967 ± 0.0042 | 0.996 ± 0.012
CC12CCC3C(CCC4=C(O)C(=O)CCC43C)C1CCC2=O (configuration not stated) [4-Androsten-4-ol-3,17-dione] | 0.9977 ± 0.0021 | 0.9747 ± 0.0093 | 0.999 ± 0.001 | 1 ± 0.011 | 0.995 ± 0.015 | 1.003 ± 0.0061
C[C@H](N)CN1CCc2ccc(Br)cc21 [VER-3323 hemifumarate salt] | 1.001 ± 0.0085 | 1.01 ± 0.024 | 1 ± 0.011 | 1.05 ± 0.021 | 0.9897 ± 0.0015 | 1 ± 0.015
C=C(C)[C@H]1Cc2c(ccc3c2O[C@@H]2COc4cc(OC)c(OC)cc4[C@@H]2C3=O)O1 [Rotenone] | 0.627 ± 0.064 | 0.39 ± 0.013 | 0.969 ± 0.016 | 0.685 ± 0.094 | 0.22 ± 0.011 | 0.115 ± 0.019
CCC1(c2ccc(N)cc2)CCC(=O)NC1=O (racemic) [(±)-p-Aminoglutethimide] | 0.997 ± 0.0052 | 1.01 | 0.866 ± 0.23 | 1 ± 0.027 | 1.006 ± 0.0063 | 1
Cc1c(N)nc([C@H](CC(N)=O)NC[C@H](N)C(N)=O)nc1C(=O)N[C@H](C(=O)N[C@H](C)[C@@H](O)[C@H](C)C(=O)N[C@H](C(=O)NCCc1nc(-c2nc(C(=O)NCCC[S+](C)C)cs2)cs1)[C@@H](C)O)[C@@H](OC1OC(CO)C(O)C(O)C1OC1OC(CO)C(O)C(OC(N)=O)C1O)c1cnc[nH]1 (some centres not stated) [Bleomycin sulfate] | 0.669 ± 0.048 | 0.196 ± 0.017 | 0.9903 ± 0.0051 | 0.637 ± 0.034 | 0.142 ± 0.024 | 0.0339 ± 0.0093
